Compound activity (PubChem)
sdo1 growth = sdo1-depleted yeast growth rescue; S. cerevisiae sdo1-depleted JHY4D growth rescue, OD600 30 h; active compounds read high; pdr5 snq2 efflux-pump mutant strain; z-score at 10 µM; actives 0.21% (n = 140,000); AID 817;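 active = z-score above 3 at both the 24 hr and the 30 hr optical density reads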;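 note: z-score against mean and SD of all compound wells on the same plate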
PTK2B oligo ant = blocks oligomerization of human Pyk2 in cells | Q293 cells, Pyk2 FERM NanoBiT luminescence; active compounds read low | actives 0.83% (n = 99,000) | z-score (the deposit names both 25 µM and 10 µM) | Q14289 | AID 1347419;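 active = Z-score of -3 or lower, scaled per plate to the spread of control and sample wells; inactive = z-score above -3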;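 note: negative z-score means lost luminescence so less FERM oligomerization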
Cav3 T inh = inhibitors of human Cav3.2 T-type calcium channel | actives 4% (n = 100,000) | Cav3.2-expressing cells, Fluo-4 calcium fluorescence FDSS; active compounds read low | B-score at 10 µM | O95180;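 active = single-dose well whose peak fluorescence ratio is a statistical outlier from its plate by either plate-standardised score or position-corrected B-score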
hDAT+cocaine = human DAT dopamine uptake with cocaine, either direction; LLC-PK1 hDAT cells, [14C]-dopamine uptake with cocaine IC80; actives deviate in either direction; Q01959; actives 1.3% (n = 110,000); B-score at 10 µM;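 active = Z score or B-score, a plate-position-corrected score, falls beyond the plate's 99.7% confidence bounds, in either direction; inactive = both scores lie inside the 99.7% bounds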;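 note: scored against the spread of the other compound wells on the same plate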
Plk1 PBD FP = inhibitors of human Plk1 polo box domain binding; actives 0.13% (n = 97,000); Plk1 PBD phosphopeptide binding, fluorescence polarization; P53350; AID 693; inhibition, %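 (tested at about 20 µM)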; in the data active = inhibition above about 34%, passing the limit was not always enough
PLK1 kinase inh = inhibitors of human PLK1 kinase. P53350. recombinant PLK1 kinase, TR-FRET peptide phosphorylation. inhibition, % at 10 µM. actives 0.53% (n = 97,000). AID 619;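 active = inhibition of 50% or more in the single-concentration screen; inactive = inhibition below 50%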;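 note: 0% = DMSO max control and 100% = H-89 dihydrochloride min control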
* hit, by the source's call; / = not tested or not shown; [ ] = remark or other dose. This is a sample that favours compounds with a hit; in the whole collection about 4.7% have one here.

SMILES	sdo1 growth	PTK2B oligo ant	Cav3 T inh	hDAT+cocaine	Plk1 PBD FP	PLK1 kinase inh
C=CCOc1ccc(Br)cc1CNCCCN1CCOCC1	0	/	/	/	/	/
O=C(Nc1ccccc1)N(CCc1ccncc1)C1CCCCC1	/	/	-0.261	-0.841	-2.8	-20.6
N#Cc1c(NC(=O)c2cnccn2)sc2c1CCCC2	-0.19	/	/	/	/	/
NC(=S)N/N=C/c1ccc(-c2cc(Cl)cc(Cl)c2)o1	-2.32	-1.95	-0.0981	-0.0701	-38.7	-0.4
O=c1[nH]cnc2scc(-c3ccccc3)c12	0.31	0	0.101	-0.357	14.9	67.7*
O=C1NCCCC2c3c(cc(Br)c(O)c3Br)OC12N1CCOCC1 (stereo not given)	0.41	0.58	0.624	1.35	-14.3	-5.0
Cc1cc(C(=O)OCn2nnc3ccccc3c2=O)c(C)n1-c1ccccc1	-0.78	-3.72*	/	-0.293	22.5	23.3
CCn1c(CN2CCN(c3ccc(Cl)cc3)CC2)nc2ccccc21	-1.73	-0.99	-6.67*	0.147	-7.6	-4.8
C=CCOc1c(Br)cc(CNc2nccs2)cc1OC	-1.16	-0.32	-7.88*	0.0188	4.9	2.7
O=C(NCc1ccc(Cl)cc1)c1ccc(Cn2cc(C(F)(F)F)ccc2=O)cc1	-0.41	0.72	-5.7*	0.956	-25.7	-11.4
O=C(CSC(=S)N1CCN(c2ccccc2)CC1)Nc1nc(-c2ccccc2)c(-c2ccccc2)o1	0.38	/	/	/	/	/
CCCCCCN(C(=O)CCCCCN1C(=O)NC(c2ccc(-c3ccccc3)cc2)C(C(=O)OCc2ccccc2)=C1C)C(C(=O)NCCCC)c1ccc(O)c(C(=O)OC)c1 (stereo not given)	/	/	-0.872	-0.243	/	/
Cc1cccc(N2CCN(C(=O)c3ccc4ncsc4c3)CC2)c1C	-0.39	0.17	-4.15	2.46*	-14.2	4.6
Cc1ccc(-c2ccc(/C=N/N3C(=O)C4C5C=CC(C6CC56)C4C3=O)o2)c([N+](=O)[O-])c1 (stereo not given)	-1.54	-0.51	-5.11*	0.92	-12.4	-14.6
O=C(O)c1cnc(-c2ccccc2)nc1Sc1cccc(Cl)c1	-1.13	-0.8	-6.28*	0.242	2.4	-12.6
Cc1onc(-c2ccccc2Cl)c1C(=O)NCc1ccc2c(c1)cc(C)n2C	/	/	-5.97*	0.717	/	/
C=CCn1c(COc2ccccc2)nnc1SCC(=O)Nc1ccc2c(c1)OCCO2	-0.73	0.63	-0.698	0.0379	8.9	-1.9
CC1(C)CC(=O)C=C(Nc2ccc(S(N)(=O)=O)cc2)C1	0.6	1.55	-0.269	0.587	-5.8	-12.0
O=C(/C=C\c1ccc2c(c1)OCO2)Nc1c2c(nn1-c1ccc(Cl)cc1)CSC2	-0.15	/	/	/	/	/
CCCN(CC1CC1)C(=O)CSc1ncnc2sc(C)c(C)c12	-0.52	-0.71	-5.18*	0.678	-5.3	2.4
CCc1nnc(NC(=O)CSc2nnc(CNc3ccc(Cl)cc3)o2)s1	0.94	-0.28	-4.03*	-0.542	-26.3	9.1
COc1cccc(-c2cc(C(=O)NCCN3CCOCC3)no2)c1	-0.65	0.81	0.267	0.456	-19.0	-2.7
CCn1c(CNc2nc3ccccc3n2C(C)C)nc2ccccc21	-0.26	1.43	-3.92	1.19	5.7	-3.1
CCNC(=S)N/N=C(\C)c1cccc([N+](=O)[O-])c1	-0.58	/	/	/	/	/
CCOc1ccc(C2CC(c3cccc(OC)c3OC)n3nnnc3N2)cc1Cl (stereo not given)	0.53	-1.91	-4.13*	-4.25*	/	/
SMILES	sdo1 growth	PTK2B oligo ant	Cav3 T inh	hDAT+cocaine	Plk1 PBD FP	PLK1 kinase inh
COc1ccc(/C=C2/CCc3ccccc3C2=O)cc1CN1CCOCC1	-0.46	/	/	/	/	/
CC(=O)c1ccc(Oc2ncnc3sccc23)c(CN2CCOCC2)c1	0.32	-0.96	1.58	-7.94*	/	/
O=C(Nc1ccccc1N1CCN(C(=O)c2ccc(Cl)cc2)CC1)c1ccc2c(c1)OCO2	-1.2	-3.17*	-1.36	-0.059	-16.6	-5.3
Cc1cc2oc(=O)cc(CN3CCc4ccccc43)c2cc1Cl	-2.08	-1	-5.25*	-1.37	-6.0	-8.6
COc1ccccc1N=C1SC(C(=O)Nc2ccc(F)cc2)CC(=O)N1C (stereo not given)	0.02	0.37	1.2	-0.195	-11.2	-5.1
c1ccc2c(c1)ncn2-c1ncnc2sc3c(c12)CCCC3	-0.31	-0.18	-1.29	0.286	-19.8	-5.5
Cc1cc(N(CCO)CCO)ccc1C(c1ccc(N(CCO)CCO)cc1C)c1ccccc1Cl	0.31	/	/	/	/	/
Cc1ncc(CC(=O)n2cc(C(=O)c3cc(F)ccc3O)cn2)s1	0.01	-0.24	-3.45*	-0.53	-0.5	13.2
CC1CN(S(=O)(=O)c2ccc(C(=O)Nc3nnc(-c4ccc5c(c4)CCCC5)o3)cc2)CC(C)O1 (stereo not given)	-0.11	/	-8.4*	-0.171	-7.0	-22.7
CC(C)CN1CCC(=O)N(CCSc2ccc(Br)cc2)CC1	/	/	-0.039	0.748	/	/
O=C(CSc1cccc(C(F)(F)F)c1)Nc1cc(S(=O)(=O)N2CCCC2)ccc1Cl	0.26	/	/	/	/	/
CC1CCCCC1NC(=O)COC(=O)c1ccc(N(C)C)cc1 (stereo not given)	-0.72	-3.14*	0.341	0.509	-38.8	-1.6
C=CCn1c(COc2ccc3c(c2)CCCC3)nnc1SCC(=O)Nc1cccc(SC)c1	-1.48	-0.42	-4.37*	0.311	-24.8	-0.8
CC(C)Sc1nnc(-c2c[nH]c3ccccc23)n1C	0.43	/	0.119	-0.0849	-2.3	63.6*
O=C(c1ccc(N2CCN(CCO)CC2)nc1)N1CCOCC1	0	/	/	/	/	/
Cc1ccc([N+](=O)[O-])cc1NC(=O)C(Sc1ccccc1)c1ccccc1 (stereo not given)	-0.04	/	/	/	/	/
O=C(CN1CCCN(Cc2ccc(F)cc2Cl)C1=O)NC1CCCCCC1	-0.09	-0.78	-3.97	-0.193	-6.1	-10.1
COc1nc(NCc2ccco2)nc(NC2CCCCC2)n1	-1.13	-1.13	-4.04*	0.68	6.7	-8.8
Cc1nn(Cc2ccc(C(=O)Nc3ccccc3C(F)(F)F)o2)c(C)c1Br	-0.69	-1.34	-2.36	-0.286	-46.4	-7.0
O=C(Cn1[nH]c(=O)c2ccccc2c1=O)OCC(=O)N(Cc1ccccc1)Cc1ccccc1	-0.46	0.82	-4.42*	0.45	-8.9	-9.8
COc1ccc(NS(=O)(=O)c2ccc3nc(COc4ccc(Cl)c(C)c4)[nH]c3c2)cc1	0.46	/	/	/	/	/
CCOC(=O)CSc1nnc2n(C3CCCCC3)c(=O)c3c4c(sc3n12)CCCC4	-0.24	-0.8	-3.66	0.111	/	/
Cc1ccc(S(=O)(=O)N(CC(=O)N2CCN(c3ccc(F)cc3)CC2)C2CCCCC2)cc1	-1.78	-0.61	-5.77*	1.03	-8.2	-7.2
COC(=O)C1=C(C)NC2=C(C(=O)CCC2)C1c1cn(Cc2ccc(Br)cc2)nc1-c1ccccc1 (stereo not given)	-0.84	-2.33	-7.32*	1.35	-0.5	-7.1
O=C(Cc1coc(-c2ccc(F)cc2)n1)NCc1ccccc1	-0.05	-0.72	-3.48	1.14	/	/
COC(=O)c1cn(NC(=O)/C=C/c2ccc(OC)c(OC)c2)c(=O)c2ccccc12	-0.16	0.92	/	/	/	/
